Screens as filed in PubChem.
An excerpt weighted towards active compounds, which were near 4.8% of everything screened.
Rev-erbA mod: modulates human Rev-erb alpha binding to DNA; AID 1259318; Rev-erbα–FITC-DNA binding, fluorescence polarization, 90 min; 370,000 tested, 0.79% active; P20393; activity, % at 10 µM;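 active = activity above about 14%, limit read from the data; passing the limit was not always enough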;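 also: 0% = DMSO wells with 35 nM protein and 100% = DMSO wells with 750 nM protein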
Target sequence (P20393 whole entry, looked up): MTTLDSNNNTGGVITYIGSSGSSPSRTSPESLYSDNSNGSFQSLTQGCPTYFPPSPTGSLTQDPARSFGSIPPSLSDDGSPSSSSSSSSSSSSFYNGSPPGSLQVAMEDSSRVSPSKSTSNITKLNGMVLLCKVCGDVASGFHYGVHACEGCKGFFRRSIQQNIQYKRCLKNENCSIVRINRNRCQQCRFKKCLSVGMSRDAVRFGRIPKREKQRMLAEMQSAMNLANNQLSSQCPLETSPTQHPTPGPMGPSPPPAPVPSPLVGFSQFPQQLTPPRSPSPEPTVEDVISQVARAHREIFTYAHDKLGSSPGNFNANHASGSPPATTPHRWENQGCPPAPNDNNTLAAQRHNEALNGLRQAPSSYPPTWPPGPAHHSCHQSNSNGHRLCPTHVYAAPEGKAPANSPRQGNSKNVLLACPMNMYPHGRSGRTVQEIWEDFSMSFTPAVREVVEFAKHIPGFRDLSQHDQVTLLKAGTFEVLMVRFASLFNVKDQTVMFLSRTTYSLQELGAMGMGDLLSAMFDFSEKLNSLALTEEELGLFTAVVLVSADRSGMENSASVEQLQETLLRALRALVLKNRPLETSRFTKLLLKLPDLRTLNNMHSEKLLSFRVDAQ
DAX1 inh-1: DAX1 (NR0B1) inhibition, primary screen | inhibition, % at 6.8 µM | 370,000 tested, 1.1% active | HEK293T StAR-luciferase reporter, SF-1/DAX-1 repression relief;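 active = inhibition above the mean over all tested compounds plus 3 SD, cut at about 3.6% in these data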;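 also: 0% = DAX-1 cells with DMSO and 100% = cells lacking DAX-1 with DMSO; higher inhibition means more luminescence from relief of DAX-1 repression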
DAX1 inh-2: NR0B1 (DAX1) inhibition; HEK293 Gal4-DAX1 luciferase reporter, luminescence; inhibition, % at 6.75 µM; 340,000 tested, 0.99% active; AID 504766;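 active = inhibition above the mean over all tested compounds plus 3 SD, cut at about 4.2% in these data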;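 also: 0% = DAX1-transfected cells with DMSO and 100% = empty-vector control cells with DMSO; inhibition shows as a rise in luminescence from relieved DAX1 repression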
hgDAF-12 ag: activates the H. glycines DAF-12 receptor ligand-binding domain. HEK293 GAL4-hgDAF12 UAS-luciferase reporter, agonist luminescence; normalized to butyrate control. AID 687014. activation, % at 6.8 µM. 370,000 tested, 1.8% active;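 active = activation above a cutoff set at the mean of all screened compounds plus 3 SD, cut at about 10% in these data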;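 also: 0% = DMSO wells and 100% = sodium butyrate wells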
hcDAF-12 act: activates DAF-12 receptor from parasite H. contortus. HEK293 hcDAF-12 lit1-tk-luc reporter, luminescence; 0% DMSO, 100% Δ7-dafachronic acid. activation, % at 6.8 µM. 370,000 tested, 1.4% active;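 active = activation above the mean of all tested compounds plus 3 SD, cut at about 5.5% in these data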;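 also: 100% = response to 3 µM Δ7-dafachronic acid high control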
ssDAF-12 act: S. stercoralis DAF-12 activation, primary screen; HEK293 ssDAF-12/GRIP1 lit1-tk-luc reporter, luminescence; % of 3 µM dafachronic acid response; activation, % at 6.8 µM; 370,000 tested, 1% active;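 active = activation above the mean over all tested compounds plus 3 SD, cut at about 0.9% in these data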;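 also: 0% = DMSO-only wells and 100% = 3 µM delta7-dafachronic acid wells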
Starred values were filed as active, the others as inactive; nt = not tested or not shown.

SMILES | Rev-erbA mod | DAX1 inh-1 | DAX1 inh-2 | hgDAF-12 ag | hcDAF-12 act | ssDAF-12 act
Cc1csc(NC(=O)c2cccn2C)n1 | -1.2 | 3.4 | 2.3 | 12.2* | 4.6 | -0.2
O=C(CSc1nc2ccccc2[nH]1)Nc1ccc2c(c1)OCCO2 | -2.4 | -0.5 | 0.5 | 3.3 | -0.1 | -0.6
COc1ccccc1NC(=O)OC1CC2CC1[C@H]1CCCCN1[C@H]2Cc1ccccc1 (stereo partly specified) | 0.7 | -0.1 | nt | -1.0 | -0.4 | -0.6
C=CCN1CC(c2nc3ccccc3n2Cc2ccccc2)CC1=O (stereo unspecified) | -0.3 | -0.8 | -0.9 | -2.3 | 1.1 | -1.3
CC(=O)Nc1cccc2c1C(=O)N(c1ccc(C)cc1)C2=O | 5.4 | 1.6 | 0.0 | 2.5 | 6.0* | 0.4
[C-]#[N+][C@]12C(=O)[C@H](C=C(Cl)[C@@]1(C)C=C)C(C)(C)[C@H]1C(=O)N(C)c3cccc2c31 | 3.0 | -2.0 | nt | -4.4 | -2.1 | -1.6
Cc1c(C(=O)Nc2cccc(F)c2)cnn1-c1ccccc1 | 4.1 | 1.9 | 3.2 | 10.4* | 4.8 | 1.6*
COc1cccc(C2CC=C(C(=O)O)CN2S(=O)(=O)c2ccc(C)cc2)c1 (stereo unspecified) | 4.1 | -0.5 | nt | -1.4 | -0.4 | -0.4
C=CCN=C1S/C(=C\c2ccc(N(C)C)cc2)C(=O)N1CC=C | -23.5 | 0.8 | 4.7* | 3.4 | -1.5 | -0.9
Nc1ccc2c(c1)sc1ccccc12 | -3.5 | 1.9 | 0.7 | 11.2* | 2.6 | -1.0
Cc1ccc(Cc2c(-c3ccccc3)nc3cc(C)c(Br)c(C)n23)cc1 | 4.9 | -0.6 | nt | 5.9 | 2.5 | 1.3*
CC1(C)Cc2c(c(N3CCOCC3)nc3sc(C(=O)Nc4cccc(Cl)c4)c(N)c23)CO1 | 0.6 | -0.4 | 0.5 | 2.9 | 0.0 | -1.0
COc1cccc(C(=O)NCCC2=CCCCC2)c1OC | -3.5 | 3.2 | 4.5* | 8.2 | 1.8 | 0.7
CCOC(=O)CCSc1nc(C)cc(C(F)(F)F)c1C#N | 3.0 | 0.2 | 0.4 | -1.6 | 1.5 | -1.0
CC(C)c1cc(C(=O)N/N=C/c2c[nH]c3ccccc23)n[nH]1 | -0.6 | 0.5 | 4.7* | 2.2 | 2.2 | -1.1
C=CCOC(=O)c1sc(NC(=O)c2ccco2)nc1C | 1.7 | 2.8 | 1.6 | 10.7* | 4.6 | -0.5
Cc1ccc(N=c2c([N+](=O)[O-])nn(-c3ccccc3)n2O)c(C)c1 | 4.4 | -0.9 | 0.1 | 7.0 | 3.9 | -0.1
Cn1cc(Br)c(C(=O)Nc2nccs2)n1 | -4.2 | 1.1 | 0.4 | 6.3 | 5.6* | -0.2
O=c1c2ccccc2nnn1Cc1ccco1 | -6.0 | -0.7 | nt | -2.8 | 0.3 | -1.0
CCN(CC)c1ccc(C=NCCc2ccc(S(N)(=O)=O)cc2)cc1 | 6.6 | -1.2 | -0.4 | -2.1 | 4.0 | 1.0*
Cc1ccccc1/C=N/Nc1ncnc2nc[nH]c12 | -2.6 | 0.5 | 0.9 | 1.2 | 0.2 | -1.5
Cc1ccc(S(=O)(=O)N2CCOC2C(Cl)(Cl)Cl)cc1 (stereo unspecified) | 8.3 | 0.5 | -0.1 | -3.6 | -2.4 | 1.2*
Cc1cc(C(=O)N/N=C/c2ccncc2)c(C)o1 | -5.4 | 0.2 | 4.8* | 0.7 | -0.9 | -1.1
CN1CCCCC(NC(=O)C23CC4CC(CC(C4)C2)C3)C1=O (stereo unspecified) | 0.2 | 0.3 | nt | -0.2 | 0.1 | -1.2
Cc1cccc(NC(=O)c2cnn(-c3ccccc3)c2C)c1C | -2.4 | 0.8 | 2.3 | 2.8 | 0.1 | -0.5
SMILES | Rev-erbA mod | DAX1 inh-1 | DAX1 inh-2 | hgDAF-12 ag | hcDAF-12 act | ssDAF-12 act
O=C(COC(=O)c1ccccc1O)NNC(=O)c1ccc(Br)cc1 | 10.4 | -0.8 | 0.0 | -0.8 | 0.9 | -0.9
CCCOC(=O)C1=C(C)NC2=C(C(=O)CCC2)C1c1cccs1 (stereo unspecified) | 0.6 | -0.4 | 1.3 | -2.0 | -2.5 | 2.1*
O=c1cc(-c2ccsc2)oc2cc(-c3ccc4c(c3)OCO4)ccc12 | -10.7 | -0.5 | 4.7* | -0.2 | 0.6 | -1.5
O=C(CNC(=O)c1ccc(Br)cc1)c1ccccc1 | -1.6 | 2.7 | 1.2 | 13.2* | 3.6 | -0.1
CCOC(=O)c1ccc(N/C=C/C(=O)C(C)(C)C)cc1 | -1.6 | 1.6 | 2.9 | 13.1* | -0.6 | 0.1
NC(=O)CSc1nnc(-c2ccc(O)cc2)n1Cc1ccco1 | 2.5 | 0.1 | 9.2* | 0.5 | -0.2 | -1.0
Cc1cc(N)n(-c2ccc([N+](=O)[O-])cc2)n1 | 9.8 | 1.3 | -0.1 | -1.7 | 0.5 | -0.4
CCCCC(=O)O[C@]1(C(=O)CO)[C@@H](C)CC2C3CCC4=CC(=O)C=C[C@]4(C)[C@@]3(F)C(O)C[C@@]21C (stereo partly specified) | -4.0 | nt | nt | nt | nt | nt
CCCOCc1ccc(O)c2ncccc12 | -2.9 | -0.1 | 0.9 | 12.3* | 1.0 | -0.8
COc1ccc(CC(=O)NC2CCSc3ccccc32)c(OC)c1 (stereo unspecified) | -1.6 | 0.1 | 7.7* | -1.2 | -3.6 | -0.7
OCc1c[nH]c2ccccc12 | -1.4 | -1.5 | -0.7 | 2.0 | 6.0* | 0.0
COc1ccc(CN2CN3Cc4cc(OC)ccc4C3CS2(=O)=O)cc1 (stereo unspecified) | 4.2 | -1.5 | nt | 3.0 | -0.5 | -1.5
COc1ccc([C@H]2OC(=O)C[C@H]2C(=O)N2CCN(c3ccccc3Cl)CC2)cc1OC | 4.6 | 0.1 | nt | -1.4 | -1.6 | -1.1
O=[N+]([O-])c1ccc(CN2CCOCCOCCN(Cc3ccc([N+](=O)[O-])cc3Cl)CCOCC2)c(Cl)c1 | -3.0 | nt | nt | -0.2 | 0.6 | -1.4
CSc1ccccc1C(=O)NC1CCSc2ccccc21 (stereo unspecified) | 4.8 | -0.1 | -2.0 | 2.2 | 5.7* | 0.9
Cc1cccc(C(=O)NC2CCCCCCC2)c1 | -1.8 | 1.2 | 3.4 | 11.2* | 3.0 | -0.1
CCOc1ccc(-n2c(SCC(=O)Nc3ccc4c(c3)OCCO4)nnc2-c2ccncc2)cc1 | 3.1 | -2.0 | nt | -4.6 | -0.8 | -1.9
CC(=O)c1cccc(NC(=O)c2sc3nc4n(c(=O)c3c2C)CCCCC4)c1 | -1.1 | 0.4 | -1.7 | -2.1 | -0.5 | -1.4
O=C1C(=Cc2cccn2-c2ccccc2)C(=O)c2ccccc21 | -14.6 | 0.2 | -1.0 | 5.2 | 2.2 | 1.0*
O=C(COc1ccc(Cl)cc1)Nc1ccc2[nH]ncc2c1 | 0.2 | -0.4 | -0.2 | -2.7 | -2.0 | -1.7
COc1ccc(-c2noc(C3CCCN(C(=O)N[C@@H]4C[C@H]4c4ccccc4)C3)n2)cc1 (stereo partly specified) | -1.1 | 1.8 | nt | 8.0 | 2.1 | -0.8
C[C@@H](O)[C@H](N)C(=O)O | -1.1 | nt | nt | nt | nt | nt
